# Target: AT4G31550 (Arabidopsis thaliana, UniProt Q9SV15 228-325)
# Assay: DPI-ELISA; DPI-ELISA, streptavidin 384-well plate, 1-2 pmol biotinylated dsDNA per well, crude native E. coli extract, anti-His detection; buffer as in Brand et al. [46],; high values mean tight binding
# Settings: tags: C-terminal His (pET-DEST42); label: 5' biotin on forward strand; dsDNA, one strand shown
# AT4G31550, sequence (Q9SV15 228-325): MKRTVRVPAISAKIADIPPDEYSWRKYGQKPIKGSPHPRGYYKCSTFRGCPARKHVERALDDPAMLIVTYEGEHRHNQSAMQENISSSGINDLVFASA
row,Sequence,binding signal [absorbance]
1,AAAAAAAATACTGCGCACTTGCACTCAAAA,0.6 ± 0.127
2,AAAAAACGTTGAACCTGGGCCTCAACAAAA,1.39 ± 0.191
3,AAAAAATCGGGGATCCGGGCGGTTGCAAAA,0.665 ± 0.12
4,AAAAAATGCCATTGTACCTGTGTTCGAAAA,0.395 ± 0.0354
5,AAAAAACGGAAGATCGTGACTGCTAGAAAA,0.715 ± 0.0354
6,AAAAAAGTGCGTTCACGCTTGTATCTAAAA,0.69 ± 0.17
7,AAAAAAGCTAGTGCTGCCACCAACGTAAAA,0.535 ± 0.12
8,AAAAAATATGTTTTCGCTTTATTCTTAAAA,0.52 ± 0.099
9,AAAAAAGGCCACGGTAACCCCTTTTGAAAA,0.695 ± 0.12
10,AAAAAAGCTCGTCTCCGCCTCCTGCTAAAA,0.785 ± 0.262
11,AAAAAAATTCATGCTATTTAACCTTAAAAA,0.745 ± 0.0919
12,AAAAAAGTTTCTGCTTTCCCTTTCGTAAAA,0.665 ± 0.205
13,AAAAAATCTTCACCTCACTTCGGTTTAAAA,0.67 ± 0.0566
14,AAAAAATTCAAAATGATCACTACGGGAAAA,0.545 ± 0.0778
